Source: ChEMBL document CHEMBL3988442, “University of Dundee, Small-Polar-MMV Screening Library” (2021)
For part of these data: Potency and affinity values are given separately.

Columns and labels:
Set-up in all cases: scale not given: direction of the effect not stated beside the values
[1] = molecular target: Protein translocase subunit SecA (Escherichia coli (strain K12)) (UniProt P10408); experiment: Assay to Identify E. coli SecA ATPase Inhibitors; assay type: functional; conditions: 30 µM
Protein translocase subunit SecA (Escherichia coli (strain K12)), sequence (P10408 whole entry): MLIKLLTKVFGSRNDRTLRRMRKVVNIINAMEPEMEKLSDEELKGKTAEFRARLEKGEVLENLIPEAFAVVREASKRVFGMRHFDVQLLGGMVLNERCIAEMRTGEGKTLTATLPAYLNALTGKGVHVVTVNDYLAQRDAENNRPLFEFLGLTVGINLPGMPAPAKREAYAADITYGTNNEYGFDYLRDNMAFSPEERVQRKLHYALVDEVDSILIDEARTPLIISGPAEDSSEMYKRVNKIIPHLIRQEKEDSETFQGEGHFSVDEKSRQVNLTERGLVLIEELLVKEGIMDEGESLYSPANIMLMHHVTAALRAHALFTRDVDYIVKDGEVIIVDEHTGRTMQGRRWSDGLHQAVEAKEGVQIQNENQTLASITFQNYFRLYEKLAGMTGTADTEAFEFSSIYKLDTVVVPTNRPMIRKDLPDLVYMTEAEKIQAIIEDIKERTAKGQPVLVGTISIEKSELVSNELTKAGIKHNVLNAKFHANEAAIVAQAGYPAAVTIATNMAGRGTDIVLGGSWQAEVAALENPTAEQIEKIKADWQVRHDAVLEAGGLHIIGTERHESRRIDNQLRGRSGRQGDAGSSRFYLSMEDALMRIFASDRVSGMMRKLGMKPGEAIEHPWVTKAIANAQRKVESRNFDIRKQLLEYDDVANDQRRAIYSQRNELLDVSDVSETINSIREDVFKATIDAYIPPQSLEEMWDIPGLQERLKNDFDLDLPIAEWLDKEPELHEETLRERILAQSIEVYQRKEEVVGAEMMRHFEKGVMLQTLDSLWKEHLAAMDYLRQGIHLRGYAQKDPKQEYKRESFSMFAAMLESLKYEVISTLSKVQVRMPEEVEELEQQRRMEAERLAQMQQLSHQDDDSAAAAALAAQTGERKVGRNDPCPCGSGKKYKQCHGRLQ

[2] = molecular target: T1, Ubiquitin-activating enzyme e1, putative (Leishmania donovani (strain BPK282A1)) (UniProt E9BSI1); experiment: Leishmania donovani Ubiquitin Activating Enzyme (LdE1); assay type: functional; conditions: 30 µM
T1 sequence (whole entry): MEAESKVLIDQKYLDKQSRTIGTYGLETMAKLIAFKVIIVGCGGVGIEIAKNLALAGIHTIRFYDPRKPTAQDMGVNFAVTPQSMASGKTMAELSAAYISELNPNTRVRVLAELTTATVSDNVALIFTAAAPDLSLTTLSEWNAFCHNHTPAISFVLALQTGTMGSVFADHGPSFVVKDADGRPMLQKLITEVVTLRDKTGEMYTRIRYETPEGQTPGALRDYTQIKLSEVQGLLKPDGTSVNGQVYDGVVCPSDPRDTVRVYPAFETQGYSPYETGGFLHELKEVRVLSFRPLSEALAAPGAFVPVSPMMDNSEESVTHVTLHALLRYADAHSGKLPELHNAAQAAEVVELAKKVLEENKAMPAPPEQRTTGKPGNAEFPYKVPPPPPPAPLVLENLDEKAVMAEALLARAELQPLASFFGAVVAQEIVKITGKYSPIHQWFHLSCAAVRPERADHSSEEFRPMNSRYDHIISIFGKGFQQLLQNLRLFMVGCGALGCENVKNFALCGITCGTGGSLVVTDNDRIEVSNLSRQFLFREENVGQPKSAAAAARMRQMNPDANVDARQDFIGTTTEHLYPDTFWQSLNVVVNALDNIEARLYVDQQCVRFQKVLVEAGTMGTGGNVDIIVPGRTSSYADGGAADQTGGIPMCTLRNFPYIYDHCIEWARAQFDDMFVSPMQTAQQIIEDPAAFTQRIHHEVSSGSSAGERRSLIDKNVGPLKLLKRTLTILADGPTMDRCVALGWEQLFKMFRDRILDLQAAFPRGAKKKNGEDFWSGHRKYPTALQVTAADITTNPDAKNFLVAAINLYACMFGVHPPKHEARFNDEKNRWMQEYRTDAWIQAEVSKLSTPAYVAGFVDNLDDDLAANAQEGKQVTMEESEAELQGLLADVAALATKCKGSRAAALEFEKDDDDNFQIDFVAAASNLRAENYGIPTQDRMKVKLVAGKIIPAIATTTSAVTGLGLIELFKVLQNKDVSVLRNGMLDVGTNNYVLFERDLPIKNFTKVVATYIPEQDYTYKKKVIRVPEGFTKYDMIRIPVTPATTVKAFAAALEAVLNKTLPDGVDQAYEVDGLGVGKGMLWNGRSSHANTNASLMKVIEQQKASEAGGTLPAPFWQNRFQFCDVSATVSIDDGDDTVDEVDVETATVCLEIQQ

[3] = molecular target: AMP-activated protein kinase, AMPK (Homo sapiens) (UniProt P54646+O43741+P54619+Q9UGJ0+Q9Y478+Q13131+Q9UGI9); experiment: AMP-dependent Kinase enzyme assay. An in vitro enzyme assay that detects ADP turnover that is directly proportional to AMPK activity. This uses naive AMPK that is activated during the assay with MK-8722; assay type: functional; conditions: 30 µM
[4] = molecular target: Sialic acid-binding Ig-like lectin 9 (Homo sapiens) (UniProt Q9Y336); experiment: Hs-Siglec9 ALPHAscreen SOP 20170721; conditions: 10 µM
Sialic acid-binding Ig-like lectin 9 (Homo sapiens), sequence (Q9Y336 whole entry): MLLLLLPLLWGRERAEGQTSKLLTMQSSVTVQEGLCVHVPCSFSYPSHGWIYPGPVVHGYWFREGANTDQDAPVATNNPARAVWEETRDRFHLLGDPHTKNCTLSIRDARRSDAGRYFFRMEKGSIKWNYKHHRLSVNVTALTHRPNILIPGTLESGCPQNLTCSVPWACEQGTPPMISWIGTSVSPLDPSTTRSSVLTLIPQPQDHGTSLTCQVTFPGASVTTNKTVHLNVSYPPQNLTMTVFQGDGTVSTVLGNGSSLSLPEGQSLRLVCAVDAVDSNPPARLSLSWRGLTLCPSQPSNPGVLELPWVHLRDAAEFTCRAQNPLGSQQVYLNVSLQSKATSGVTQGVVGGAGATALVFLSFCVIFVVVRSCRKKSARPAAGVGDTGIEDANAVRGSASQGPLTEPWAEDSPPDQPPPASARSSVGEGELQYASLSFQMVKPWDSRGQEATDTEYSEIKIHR

[5] = test system: Trypanosoma cruzi; experiment: Trypanosoma cruzi phosphomannomutase and mannose-1-phosphate guanylyltransferase assay; assay type: functional; conditions: 10 µM
[6] = molecular target: T2, Arginase-2, mitochondrial (Homo sapiens) (UniProt P78540); experiment: in vitro enzyme assay to detect the production of urea directly proportional to the activity of Arginase II; assay type: functional; conditions: 33.3 µM; further: in the data most compounds retested in dose-response had high values
T2 sequence (whole entry): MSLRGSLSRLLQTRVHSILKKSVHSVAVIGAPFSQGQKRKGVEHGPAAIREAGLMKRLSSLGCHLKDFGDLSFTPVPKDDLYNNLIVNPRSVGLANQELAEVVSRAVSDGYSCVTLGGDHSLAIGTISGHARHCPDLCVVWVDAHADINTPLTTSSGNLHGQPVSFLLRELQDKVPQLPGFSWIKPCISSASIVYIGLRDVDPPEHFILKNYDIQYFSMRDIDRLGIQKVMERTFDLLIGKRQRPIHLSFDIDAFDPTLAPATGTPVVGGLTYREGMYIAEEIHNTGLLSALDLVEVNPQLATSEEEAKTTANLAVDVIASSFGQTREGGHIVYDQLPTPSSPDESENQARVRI

[7] = molecular target: T3, Proteasome subunit beta (Trypanosoma cruzi) (UniProt O96673); experiment: Trypanosoma cruzi proteasome chymotrypsin-like activity (TcProtChymo) assay.; further: in the data most compounds retested in dose-response had high values; assay type: functional; conditions: 9.37 µM
T3 sequence (whole entry): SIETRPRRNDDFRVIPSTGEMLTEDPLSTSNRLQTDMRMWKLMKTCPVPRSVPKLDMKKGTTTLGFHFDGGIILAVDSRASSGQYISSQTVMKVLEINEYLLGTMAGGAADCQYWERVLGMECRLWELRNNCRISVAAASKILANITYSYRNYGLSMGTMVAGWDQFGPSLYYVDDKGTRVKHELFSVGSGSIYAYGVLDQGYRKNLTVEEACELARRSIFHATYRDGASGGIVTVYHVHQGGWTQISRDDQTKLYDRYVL

[8] = species: Homo sapiens; experiment: To identify inhibition of the IFN signalling (Jak-Stat) pathway via expression of an eGFP reporter gene under the control of an IFN-stimulated response element (ISRE) containing MxA promoter.; assay type: functional; conditions: 30 µM
[9] = molecular target: T4, Tyrosyl-tRNA synthetase, putative (Trypanosoma cruzi (strain CL Brener)) (UniProt Q4DSP6); experiment: Trypanosoma cruzi tyrosyl tRNA synthetase (TcYRS) _High Tyrosine SOP; assay type: functional; conditions: 30 µM; further: in the data most compounds retested in dose-response had high values
T4 sequence (whole entry): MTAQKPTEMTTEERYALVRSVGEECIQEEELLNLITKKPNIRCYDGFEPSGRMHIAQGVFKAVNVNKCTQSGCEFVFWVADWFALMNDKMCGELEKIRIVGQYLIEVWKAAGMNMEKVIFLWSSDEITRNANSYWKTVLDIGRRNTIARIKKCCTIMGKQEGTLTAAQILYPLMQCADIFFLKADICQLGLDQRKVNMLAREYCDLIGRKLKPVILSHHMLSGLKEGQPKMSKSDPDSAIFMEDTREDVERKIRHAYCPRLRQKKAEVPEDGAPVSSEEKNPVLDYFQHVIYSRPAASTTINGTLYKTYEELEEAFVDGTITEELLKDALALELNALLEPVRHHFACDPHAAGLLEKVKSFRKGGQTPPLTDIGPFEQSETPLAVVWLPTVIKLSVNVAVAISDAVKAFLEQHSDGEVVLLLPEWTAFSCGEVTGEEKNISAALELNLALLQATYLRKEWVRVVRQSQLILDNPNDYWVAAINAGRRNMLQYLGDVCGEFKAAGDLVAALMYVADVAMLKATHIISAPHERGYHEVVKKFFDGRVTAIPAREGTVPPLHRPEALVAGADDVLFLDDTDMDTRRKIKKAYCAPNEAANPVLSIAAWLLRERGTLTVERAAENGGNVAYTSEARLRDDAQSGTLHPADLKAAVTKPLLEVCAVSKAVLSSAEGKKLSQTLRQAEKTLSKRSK

[10] = molecular target: T4, Tyrosyl-tRNA synthetase, putative (Trypanosoma cruzi (strain CL Brener)); experiment: Trypanosoma cruzi tyrosyl tRNA synthetase (TcYRS) SOP; assay type: functional; conditions: 30 µM
[11] = molecular target: Chromo domain-containing protein 1 (Saccharomyces cerevisiae (strain ATCC 204508 / S288c) (Baker's yeast)) (UniProt P32657); experiment: ScCHD-1 Enzyme Inhibition Assay; assay type: functional; conditions: 30 µM; further: in the data most compounds retested in dose-response had high values
Chromo domain-containing protein 1 (Saccharomyces cerevisiae (strain ATCC 204508 / S288c) (Baker's yeast)), sequence (P32657 whole entry, the tested form may be a part): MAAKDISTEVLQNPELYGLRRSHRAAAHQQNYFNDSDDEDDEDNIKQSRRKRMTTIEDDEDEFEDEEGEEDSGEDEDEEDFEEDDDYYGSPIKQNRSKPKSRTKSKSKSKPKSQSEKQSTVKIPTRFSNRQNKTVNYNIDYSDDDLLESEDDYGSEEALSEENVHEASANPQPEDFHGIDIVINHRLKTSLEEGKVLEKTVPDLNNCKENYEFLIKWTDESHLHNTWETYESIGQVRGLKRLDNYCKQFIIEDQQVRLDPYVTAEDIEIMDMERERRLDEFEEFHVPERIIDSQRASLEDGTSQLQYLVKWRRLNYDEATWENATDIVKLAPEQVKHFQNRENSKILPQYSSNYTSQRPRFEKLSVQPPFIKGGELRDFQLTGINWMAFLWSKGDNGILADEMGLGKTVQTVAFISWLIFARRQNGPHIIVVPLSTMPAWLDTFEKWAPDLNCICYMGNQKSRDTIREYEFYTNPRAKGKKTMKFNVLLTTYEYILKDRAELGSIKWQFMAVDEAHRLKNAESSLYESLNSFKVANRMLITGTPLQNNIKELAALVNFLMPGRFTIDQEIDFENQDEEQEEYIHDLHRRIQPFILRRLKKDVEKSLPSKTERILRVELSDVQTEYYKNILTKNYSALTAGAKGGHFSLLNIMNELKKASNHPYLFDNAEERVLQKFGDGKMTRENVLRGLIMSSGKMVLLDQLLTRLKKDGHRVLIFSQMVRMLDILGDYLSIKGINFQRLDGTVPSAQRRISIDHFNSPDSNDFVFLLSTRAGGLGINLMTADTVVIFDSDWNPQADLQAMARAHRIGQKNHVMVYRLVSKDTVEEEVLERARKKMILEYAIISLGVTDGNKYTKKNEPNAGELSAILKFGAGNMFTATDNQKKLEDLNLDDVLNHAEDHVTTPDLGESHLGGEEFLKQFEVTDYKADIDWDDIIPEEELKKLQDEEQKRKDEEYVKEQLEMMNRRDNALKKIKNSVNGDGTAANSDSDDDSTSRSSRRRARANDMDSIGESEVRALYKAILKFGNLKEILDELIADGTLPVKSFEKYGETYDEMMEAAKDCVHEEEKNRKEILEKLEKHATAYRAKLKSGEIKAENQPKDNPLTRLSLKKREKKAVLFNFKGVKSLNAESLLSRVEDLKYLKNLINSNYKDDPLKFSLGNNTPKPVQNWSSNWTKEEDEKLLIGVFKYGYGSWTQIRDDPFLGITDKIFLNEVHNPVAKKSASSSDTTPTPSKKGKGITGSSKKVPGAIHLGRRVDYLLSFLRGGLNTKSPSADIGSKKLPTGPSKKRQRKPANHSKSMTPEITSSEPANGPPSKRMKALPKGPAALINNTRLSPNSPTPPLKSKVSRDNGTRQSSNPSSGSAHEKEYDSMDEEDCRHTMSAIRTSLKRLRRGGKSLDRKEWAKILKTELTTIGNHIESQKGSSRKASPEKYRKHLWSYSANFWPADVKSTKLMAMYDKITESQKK

Row | SMILES | Percent Effect [1] [%] | Percent Effect [2] [%] | Percent Effect [3] [%] | Percent Effect [4] [%] | Percent Effect [5] [%] | Percent Effect [6] [%] | Percent Effect [7] [%] | Percent Effect [8] [%] | Percent Effect [9] [%] | Percent Effect [10] [%] | Percent Effect [11] [%]
1 | CCC(CC)NC(=O)Cn1nc(C)nc1-c1ccccc1 | -4.52 | 16.2 | -5.72 | 3.26 | -6.32 | -1.2 | 3.6 | 21.4 | 6.4 | 11.1 | -8.07
2 | CCN(CC)C(=O)Cn1ccc2cc(NC(=O)C3CC3)ccc21 | -5.06 | 15.8 | -9.59 | 7.96 | 6.39 | -3.06 | 14.9 | 4.68 | 5.39 | 21.9 | -12.7
3 | Cc1cc(C)n(CC2CN(Cc3nnsc3Cl)CCO2)n1 (stereo unspecified) | -1.37 | 21.1 | 3.21 | 2.78 | -2.82 | -4.21 | 14.7 | -18.7 | 4.41 | 17.1 | -7.75
4 | COc1cc2nc3n(c(=O)c2cc1OC)CCN(C)CC3 | -7.78 | 1.35 | 11.9 | 1.61 | -3.56 | -3.48 | 0.312 | 0.926 | 2.15 | 3.9 | -5.62
5 | CC(NC(=O)c1cccs1)C(=O)NCc1cccnc1N1CCCCC1 (stereo unspecified) | -5.05 | 15.6 | 4.11 | 3.01 | -3.93 | 0.712 | 9.46 | 10.2 | 1.94 | 7.32 | -4.16
6 | O=C(NCCCNC(=O)c1cccc(O)c1)Nc1ccc(F)cc1F | -7.43 | 18.4 | 7.05 | -5.18 | 2.24 | -3.55 | 12.9 | 3.94 | 2.13 | 15.6 | -5.87
7 | CC(=O)N1CCCCC1c1nc2c(c(N3CCCCC3)n1)CN(C)CC2 (stereo unspecified) | 0.622 | -9.46 | 2.5 | 0.77 | 1.38 | -3.48 | 23.4 | 11.2 | 15.1 | 14.3 | -9.65
8 | Cn1cc(C(=O)NCc2cn3c(n2)CN(CC2CCOCC2)CC3)cn1 | -2.09 | 5.41 | 26.2 | -3.62 | -1.95 | 1.67 | 11.9 | 20.1 | 7.92 | 15.8 | -0.801
9 | Cc1cc(S(=O)(=O)N2CCCc3ccc(F)cc32)sc1C(=O)O | -6.14 | 0 | 3.45 | 0.802 | -1.85 | 4.69 | 1.74 | 12.6 | -23.5 | -33.3 | -2.04
10 | OC(CN1CCCCCCC1)c1ccc(F)cc1 (stereo unspecified) | 0.984 | 10.5 | -3.76 | -5.28 | 7.33 | -1.15 | 15.4 | 11.7 | 7.35 | 19.5 | -11.6
11 | OC[C@H]1CC[C@]2(CC1)CN(Cc1ccccc1F)Cc1ccccc1O2 | -4.99 | 4.05 | 15.1 | 6.64 | 4.15 | 2.55 | 12.6 | 41.4 | 3.23 | 14.3 | -0.993
12 | O=S(=O)(Cc1ccccc1)NCC1CCN(c2cnccn2)CC1 | -2.03 | 10.4 | 5.37 | -3.08 | -6.02 | -3.23 | 10.4 | 9.96 | 3.17 | 6.41 | -7.97
13 | CNC(=O)C1CCN(C(=O)c2ccn(-c3ccc(F)cc3)n2)CC1 | -3.93 | 16.2 | 1.73 | 1.5 | -1.21 | 2.77 | 7.54 | 8.4 | 10.9 | 23.2 | -0.908
14 | CCn1nc(CC(C)C)cc1C(=O)NCCCOC | -2.12 | 6.94 | 0.357 | 4.91 | 0.291 | 4.86 | 15.8 | 3.12 | 5.26 | 7.69 | 0.96
15 | Cc1nc(C2CCCN2CCCNS(C)(=O)=O)no1 (stereo unspecified) | -3.7 | 15.8 | -4.74 | 1.41 | 7.14 | 4.98 | 20.4 | -7.41 | 4.41 | 19.5 | -5.18
16 | Cc1nnc(C(C)N2CCN(Cc3ccc4c(c3)OCO4)CC2)o1 (stereo unspecified) | -8 | 8.11 | -13.4 | 7.45 | -4.62 | -4.01 | -0.36 | 13.3 | -0.493 | -8.64 | 2.83
17 | COCc1nn(C(C)C)c2c1CCN(Cc1ccc(C)s1)C2 | -2.06 | 2.74 | -1.91 | -1.63 | 0.198 | 5.99 | 7.62 | 1.17 | 2.08 | 3.7 | -2.29
18 | CCOCC(=O)N1C[C@@H]2COC[C@H](c3nc(C)no3)[C@@H]2C1 | -1.23 | -5.41 | 5.84 | -1.1 | 0.586 | 2.5 | 9.21 | 1.97 | -15.8 | -1.22 | -2.33
19 | CNc1cc(CNC(=O)c2ccccn2)nc(-c2ccncc2)n1 | -1.08 | 17.6 | 3.35 | -3.17 | 2.37 | 0.696 | 14.7 | 2.78 | 2.15 | 24.7 | -15.3
20 | Cc1noc(CN(Cc2ccc3c(c2)OCO3)Cc2ccc(C)o2)n1 | -2.53 | 13.5 | -9.33 | -9.31 | -5.75 | 3.21 | 13.3 | 27.4 | 8.37 | 13.6 | -6.37
21 | CCN(CC(=O)NC(C)C)S(=O)(=O)N1CCC(C)C1 (stereo unspecified) | -2.1 | 0 | -2.33 | -4.69 | 2.05 | 1.24 | 5.24 | -14.3 | 1.07 | 6.17 | -6.4
